From PubChem BioAssay AID1508600 (Functional Genomics Laboratory (NCATS/FGL), 2020) come the findings set out here.

About 3,700 (7%) of roughly 53,000 sequences were called active. This is one part of a sample in which actives are shown more often than they occur.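 Rule for the calls: active = gene knockdowns whose robust z-score for IL-1 alpha signal is at least 2 or at most -2, so actives lie on both sides; inactive = the rest.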

A short description of this experiment: Components of the Cytosolic LPS Sensing Pathway: Gene Identification via Genome-wide siRNA Screen.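 Note: robust z of the log signal after scaling to non-targeting control siRNA wells of the plate.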 To be noted: RAW264.7 macrophages, IL-1a HTRF, actives lie on both sides, screened at 100 nM (by protocol), cells primed 5 h with Pam3CSK4 first. The essentials:
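IL-1a HTRF of supernatants after 24 hour LipidA transfection of Pam3CSK4-primed (5 hours) RAW264.7 cells, 48h post-siRNA transfection (100 nM). Scores: percent of plate negative-control median, then log-based robust z-score.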
Background: In TR-FRET formats the signal depends on donor and acceptor labels being close together.
Regarding GGUACUGGAAGAGGAGGUATT against Ppil3, the z-score was -0.507 (inactive).

For CCUAAUGGUUCAGGAUACGTT against Pcdhb5, the z-score was -0.641 (inactive).

For GGACAAGAGAACAACUAGUTT against Mrtfb, the z-score is 0.0162 (inactive).

Regarding GGCAGACAGUCUAACAGAUTT against Krt6a, the z-score was 0.283 (inactive).

For the sequence GAGCAAUAAGCUAGGGUGATT against Olfr1428, the z-score is 0.239 (inactive).

Take AAGGUUUGGAAACUCAUUGTT against Zbtb25: the z-score is -1.77 (inactive).

For CCAUGGACCAAAUGAAGUUTT against Cd44, the z-score was 2.59 (active).

Consider GGAUGACAUGUCAUCAAAGTT against Vmn1r89, for which the z-score is -1.38 (inactive).

For CGUACAACACGGAAACCUATT against Paqr5, the z-score is -0.448 (inactive).

Consider GGUGAACUGGUCUACAACATT against Muc2, for which the z-score was 0.34 (inactive).

For GGAAGCUGCUUUUCUAAAUTT against Il7, the z-score is 2.92 (active).

For the sequence GCAAUGUGCACGAUGAUGATT against Pik3cg, the z-score was -0.79 (inactive).

On to GGGAUGCAUCAAAAUACAATT against Pdk3, for which the z-score is 4.82 (active).

For GGACUCUGAAGAGGAAAAGTT against Pds5b, the z-score is -0.266 (inactive).

GGCUAACCACAUUUGCUUCTT against Zic4: the z-score was 0.759 (inactive).

For the sequence UACUUAGGCCCUUGAGCAUTT against Timm10, the z-score is 0.725 (inactive).

In the case of GCACAAAAAAGUGAUAUUGTT against Hdlbp, the z-score is 0.41 (inactive).

As to GGAGUCUCUGAAGAAAACATT against Hus1, the z-score is -0.596 (inactive).

On to GGAUUUUUCAGAUUCUAGATT against Hs6st2, for which the z-score is 0.375 (inactive).

For GCCAAUUUGAAUGGGAUGUTT against Magohb, the z-score is -2.25 (active).

As to GGCAUUGCUGGACUUUGAATT against Mvp, the z-score is -1.71 (inactive).

For GGAACAAAGAUUGAGAGAATT against Sltm, the z-score is -1.62 (inactive).

As to GGUAGCUUAGAGGACUAACTT against Cidec, the z-score was -1.78 (inactive).

In the case of CUUACCACCCUGAGUUUCATT against Olfr1066, the z-score was -3.2 (active).

For the sequence GGUAUUGACAGGGAUCUGATT against Limk1, the z-score was 1.19 (inactive).

For the sequence GGCUAUCUACCAUUAUAUGTT against Ifit2, the z-score is -0.607 (inactive).

GGUGUGUGGUUUUUAAUAATT against Abhd3: the z-score is -0.692 (inactive).

As for GGUCCCAACGAAGAAACCATT against Cd55, the z-score is 0.475 (inactive).

Regarding GGCUUUUGUCAAGCAGCACTT against Ins2, the z-score is -0.628 (inactive).

With GGGAUAUCAAAGCAAAAAUTT against Rab8a, the z-score was -0.578 (inactive).
